“And” between values parts separate entries of the source, which are not always exact repeats. Equal entries are not always repeated. About 2,000 (36%) of roughly 5,500 compounds were called active. Not shown: some 18% with an inconclusive outcome. Cut-off read from the data, not from the text of the source: active = normalized growth mostly below about 0.91 (no sharp cut-off); inconclusive = no clear call, values can overlap the other calls; inactive = mostly above about 0.92. The list shows a part of the results.
Experiment: chemical genetic growth profiling, strain panel (AID 1159580);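 note: tested at 20 µM; growth read once vehicle control cultures reached saturation at 30 °C; 1 = growth at the plate median or of vehicle wells; lower values mean less growth of the strain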
Conditions: S. cerevisiae deletion strains, growth OD

Measured: normalized growth

CCCCCCCCCCCCCCCC[N+](C)(C)C
active: locus YAL013W, strain DEP1, hits give low values 0.0576 | locus YAL021C, strain ccr4, hits give low values 0.0584 | locus YAL026C, strain drs2, hits give low values 0.0563 | locus YAL030W, strain snc1, hits give low values 0.0653 | locus YBL061C, strain skt5, hits give low values 0.057 | locus YBR009C, strain hhf1, hits give low values 0.06 | locus YBR021W, strain FUR4, hits give low values 0.123 | locus YBR023C, strain chs3, hits give low values 0.0601 | locus YBR171W, strain sec66, hits give low values 0.0733 | locus YBR229C, strain ROT2, hits give low values 0.0267 | locus YBR231C, strain swc5, hits give low values 0.0573 | locus YBR279W, strain paf1, hits give low values 0.0573 | locus YCL011C, strain gbp2, hits give low values 0.055 | locus YCL016C, strain dcc1, hits give low values 0.0605 | locus YCL029C, strain bik1, hits give low values 0.0609 | locus YCL061C, strain MRC1, hits give low values 0.0602 | locus YCL069W, strain vba3, hits give low values 0.0611 | locus YCR088W, strain abp1, hits give low values 0.0586 | locus YDL005C, strain med2, hits give low values 0.0729 | locus YDL035C, strain GPR1, hits give low values 0.0499 | locus YDL040C, strain nat1, hits give low values 0.0563 | locus YDL074C, strain BRE1, hits give low values 0.0802 | locus YDL101C, strain DUN1, hits give low values 0.0512 | locus YDL134C, strain PPH21, hits give low values 0.0552 | locus YDL185W, strain tfp1, hits give low values 0.0826 | locus YDL192W, strain arf1, hits give low values 0.0605 | locus YDR001C, strain nth1, hits give low values 0.0561 | locus YDR069C, strain doa4, hits give low values 0.0578 | locus YDR101C, strain arx1, hits give low values 0.0591 | locus YDR137W, strain rgp1, hits give low values 0.0808 | locus YDR150W, strain NUM1, hits give low values 0.0572 | locus YDR159W, strain sac3, hits give low values 0.0724 | locus YDR162C, strain NBP2, hits give low values 0.0544 | locus YDR195W, strain ref2 0.0903 | locus YDR297W, strain sur2, hits give low values 0.0606 | locus YDR318W, strain mcm21, hits give low values 0.0624 | locus YDR334W, strain swr1, hits give low values 0.0599 | locus YDR335W, strain msn5, hits give low values 0.0601 | locus YDR388W, hits give low values 0.0556 | locus YDR392W, strain spt3, hits give low values 0.0767 | locus YDR502C, strain sam2, hits give low values 0.0598 | locus YEL003W, strain gim4, hits give low values 0.0527 | locus YEL037C, strain rad23, hits give low values 0.0584 | locus YEL061C, strain CIN8 (second series), hits give low values 0.0593 | locus YEL061C, strain CIN8, hits give low values 0.0474 | locus YER015W, strain faa2, hits give low values 0.0592 | locus YER016W, strain bim1, hits give low values 0.0587 | locus YER110C, hits give low values 0.0715 | locus YER111C, strain swi4, hits give low values 0.0703 | locus YER155C, strain BEM2 (second series), hits give low values 0.0841 | locus YER155C, strain BEM2, hits give low values 0.0716 | locus YER167W, strain BCK2, hits give low values 0.0534 | locus YFR010W, strain ubp6, hits give low values 0.0598 | locus YGL078C, strain dbp3, hits give low values 0.0583 | locus YGL086W, strain mad1, hits give low values 0.055 | locus YGL167C, strain pmr1, hits give low values 0.0703 | locus YGL173C, strain kem1, hits give low values 0.0795 | locus YGL227W, strain vid30, hits give low values 0.0598 | locus YGL240W, strain doc1, hits give low values 0.0655 | locus YGL248W, strain PDE1, hits give low values 0.0448 | locus YGL253W, strain hxk2, hits give low values 0.0528 | locus YGR078C, strain PAC10, hits give low values 0.0545 | locus YGR135W, strain pre9, hits give low values 0.0674 | locus YGR229C, strain SMI1, hits give low values 0.0636 | locus YGR252W, strain gcn5, hits give low values 0.153 | locus YHR013C, strain ard1, hits give low values 0.0817 | locus YHR027C, strain rpn1, hits give low values 0.0592 | locus YHR030C, strain SLT2, hits give low values 0.0556 and 0.0924 | locus YHR079C, strain IRE1 (second series), hits give low values 0.0564 | locus YHR079C, strain IRE1, hits give low values 0.0965 | locus YHR094C, strain hxt1, hits give low values 0.0577 | locus YHR129C, strain ARP1, hits give low values 0.0524 | locus YHR142W, strain chs7, hits give low values 0.062 | locus YHR200W, strain rpn10, hits give low values 0.0595 | locus YIL066C, strain RNR3, hits give low values 0.0478 | locus YIL073C, strain SPO22, hits give low values 0.0966 | locus YIL125W, strain kgd1, hits give low values 0.0641 | locus YIR030C, strain dcg1, hits give low values 0.0583 | locus YJL092W, strain hpr5, hits give low values 0.0559 | locus YJL095W, strain BCK1 (second series), hits give low values 0.0547 | locus YJL095W, strain BCK1, hits give low values 0.049 and 0.0904 | locus YJL115W, strain asf1, hits give low values 0.0708 | locus YJL129C, strain trk1, hits give low values 0.0757 | locus YJL134W, strain LCB3, hits give low values 0.0478 | locus YJL154C, strain vps35, hits give low values 0.0607 | locus YJL164C, strain tpk1, hits give low values 0.0535 | locus YJL166W, strain qcr8, hits give low values 0.0568 | locus YJL168C, strain set2, hits give low values 0.0569 | locus YJL187C, strain SWE1 (second series), hits give low values 0.0409 | locus YJL187C, strain SWE1, hits give low values 0.0593 | locus YJR043C, strain POL32, hits give low values 0.0614 | locus YJR066W, strain TOR1, hits give low values -0.00145

— PubChem BioAssay AID1159580 (chemical genetic matrix, 2015)
